Targets with a hit are over-represented here; the source holds about 8,800 in all. About 0.5% of all pairs of compound and target were hits.
Legend:
Assay in all cases: log2 fold change, soluble protein after heating vs DMSO (PISA); higher = thermal stabilisation; K562 lysate, 10 uM; active = over 0.2 and 3.5 SD of the protein, either way, in both replicates (recomputed)
[1] = compound: CCCS(=O)(=O)Nc1ccc(F)c(C(=O)c2c[nH]c3ncc(-c4ccc(Cl)cc4)cc23)c1F [vemurafenib]
How it was run: (§1)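 Log-two fold change in thermal stability relative to solvent controls is reported from duplicates. For each sample, crude K562 extract from dounce-homogenised pellets in PBS pH 7.4 with 1 mM MgCl2, at 1 mg/mL protein, was treated with 10 μM compound for 30 min. Aliquots heated for 3 min across 48°C-58°C were pooled, brought to 0.5% NP-40 at 4°C and cleared at 21,000xg for 90 min. The supernatant was quantified by TMTpro 16plex LC-MS/MS with channel sums equalised.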

[2] = compound: CCCS(=O)(=O)Nc1ccc(F)c(C(=O)c2c[nH]c3ncc(Cl)cc23)c1F
How it was run: as §1

[3] = compound: CC[C@@H]1C(=O)N(C)c2cnc(Nc3ccc(C(=O)NC4CCN(C)CC4)cc3OC)nc2N1C1CCCC1
How it was run: as §1

[4] = compound: CC[C@@H]1C(=O)N(C)c2cnc(Nc3ccc(C(=O)N[C@H]4CC[C@H](N5CCN(CC6CC6)CC5)CC4)cc3OC)nc2N1C(C)C [volasertib]
How it was run: as §1

[5] = compound: CCn1c(C(=O)N(C2CC2)C2CC2)cc2c3c(ncn3C)c(Nc3cc(C)n(C)n3)nc21
How it was run: as §1

[6] = compound: CCn1cc(-c2ccnc3[nH]c(-c4cccc(CN(C)C)c4)cc23)c(-c2ccc(NC(=O)N(C)C)cc2)n1
How it was run: as §1

[7] = compound: CN1CCC(CNc2ccc3ncc(-c4cccc(OC(F)(F)F)c4)n3n2)CC1
How it was run: as §1

[8] = compound: CN1CCN(CCOc2cc(OC3CCOCC3)c3c(Nc4c(Cl)ccc5c4OCO5)ncnc3c2)CC1 [saracatinib]
How it was run: as §1

[9] = compound: CN1CCN(c2nc(C3=C(c4c[nH]c5ccccc45)C(=O)NC3=O)c3ccccc3n2)CC1 [sotrastaurin]
How it was run: as §1

[10] = compound: CCN(CCCOc1ccc2c(Nc3cc(CC(=O)Nc4cccc(F)c4)[nH]n3)ncnc2c1)CCOP(=O)(O)O [barasertib]
How it was run: as §1

Measured: log2 fold change

ZDHHC17 (UniProt Q8IUH5)
Sequence of UniProt Q8IUH5 (Q8IUH5 whole entry, looked up): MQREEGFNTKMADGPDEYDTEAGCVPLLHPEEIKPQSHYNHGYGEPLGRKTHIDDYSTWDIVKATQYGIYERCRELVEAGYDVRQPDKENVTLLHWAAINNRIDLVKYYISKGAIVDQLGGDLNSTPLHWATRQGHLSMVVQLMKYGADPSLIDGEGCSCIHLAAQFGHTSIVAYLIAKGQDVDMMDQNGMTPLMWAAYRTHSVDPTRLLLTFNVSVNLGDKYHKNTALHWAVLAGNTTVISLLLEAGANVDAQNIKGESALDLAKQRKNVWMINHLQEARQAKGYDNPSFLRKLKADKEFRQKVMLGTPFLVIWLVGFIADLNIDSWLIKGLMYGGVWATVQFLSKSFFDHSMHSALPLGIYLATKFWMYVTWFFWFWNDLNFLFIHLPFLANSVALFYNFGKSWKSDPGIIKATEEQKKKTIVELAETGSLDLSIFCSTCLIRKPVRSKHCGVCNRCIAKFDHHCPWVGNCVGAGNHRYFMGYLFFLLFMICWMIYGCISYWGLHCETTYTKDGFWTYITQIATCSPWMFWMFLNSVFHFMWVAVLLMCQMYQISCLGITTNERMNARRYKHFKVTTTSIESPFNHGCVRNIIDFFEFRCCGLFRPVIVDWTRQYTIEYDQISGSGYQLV
inactive: [1] 0.058 | [2] 0.047 | [3] 0.077 | [4] -0.071 | [5] 0.166 | [6] -0.346 | [7] 0.141 | [8] 0.205 | [9] 0.117

ZYG11A (UniProt Q6WRX3)
Sequence of UniProt Q6WRX3 (Q6WRX3 whole entry, looked up): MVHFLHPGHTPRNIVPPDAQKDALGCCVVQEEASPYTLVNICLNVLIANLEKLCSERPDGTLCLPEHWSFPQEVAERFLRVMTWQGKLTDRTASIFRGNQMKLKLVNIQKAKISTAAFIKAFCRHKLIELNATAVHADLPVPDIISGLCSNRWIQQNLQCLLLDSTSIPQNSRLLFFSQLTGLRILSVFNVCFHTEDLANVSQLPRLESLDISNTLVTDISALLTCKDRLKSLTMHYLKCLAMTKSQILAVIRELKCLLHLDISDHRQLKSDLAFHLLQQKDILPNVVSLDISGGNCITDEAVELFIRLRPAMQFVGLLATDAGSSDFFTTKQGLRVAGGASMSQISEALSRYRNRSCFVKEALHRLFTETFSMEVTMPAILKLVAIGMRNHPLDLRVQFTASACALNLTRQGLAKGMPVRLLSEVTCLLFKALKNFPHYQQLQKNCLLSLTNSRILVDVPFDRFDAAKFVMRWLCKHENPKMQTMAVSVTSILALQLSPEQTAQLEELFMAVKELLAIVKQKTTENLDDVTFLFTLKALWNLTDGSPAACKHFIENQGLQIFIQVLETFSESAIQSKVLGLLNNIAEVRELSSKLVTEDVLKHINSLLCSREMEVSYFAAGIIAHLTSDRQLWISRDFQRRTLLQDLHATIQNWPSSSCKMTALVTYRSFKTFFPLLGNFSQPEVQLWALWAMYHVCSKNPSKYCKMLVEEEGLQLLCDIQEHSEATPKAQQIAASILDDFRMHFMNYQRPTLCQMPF
inactive: [2] -0.15 | [10] 0.286 | [4] -0.017 | [5] -0.035 | [6] -0.16 | [7] 0.011

ZNF845 (UniProt Q96IR2)
Sequence of UniProt Q96IR2 (Q96IR2 whole entry, looked up): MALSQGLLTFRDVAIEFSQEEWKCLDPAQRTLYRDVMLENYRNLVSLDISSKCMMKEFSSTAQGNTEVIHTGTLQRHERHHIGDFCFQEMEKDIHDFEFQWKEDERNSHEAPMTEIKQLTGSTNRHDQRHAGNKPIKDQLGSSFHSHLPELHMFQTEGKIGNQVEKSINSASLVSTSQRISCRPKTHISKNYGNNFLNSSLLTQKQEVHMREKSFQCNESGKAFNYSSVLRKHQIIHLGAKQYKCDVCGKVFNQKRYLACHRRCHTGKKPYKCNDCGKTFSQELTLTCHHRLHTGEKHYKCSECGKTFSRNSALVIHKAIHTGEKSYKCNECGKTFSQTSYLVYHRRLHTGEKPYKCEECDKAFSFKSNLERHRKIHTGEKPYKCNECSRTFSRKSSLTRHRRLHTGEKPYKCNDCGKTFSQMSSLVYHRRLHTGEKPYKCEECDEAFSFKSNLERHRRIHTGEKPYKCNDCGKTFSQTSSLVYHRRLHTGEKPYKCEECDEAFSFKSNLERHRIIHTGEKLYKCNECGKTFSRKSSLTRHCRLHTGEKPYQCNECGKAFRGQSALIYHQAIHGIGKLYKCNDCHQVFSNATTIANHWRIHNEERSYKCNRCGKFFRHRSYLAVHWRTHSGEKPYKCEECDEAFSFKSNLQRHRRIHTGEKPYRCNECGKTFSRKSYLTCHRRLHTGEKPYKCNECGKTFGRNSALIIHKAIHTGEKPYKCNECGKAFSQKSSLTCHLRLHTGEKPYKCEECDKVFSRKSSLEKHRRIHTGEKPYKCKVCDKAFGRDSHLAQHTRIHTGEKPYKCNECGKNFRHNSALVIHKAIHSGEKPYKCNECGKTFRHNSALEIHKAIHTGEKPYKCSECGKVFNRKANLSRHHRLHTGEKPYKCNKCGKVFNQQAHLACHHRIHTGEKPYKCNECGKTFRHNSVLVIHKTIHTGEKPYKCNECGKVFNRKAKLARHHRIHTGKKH
inactive: [1] 0.085 | [2] -0.024 | [10] 0.088 | [4] -0.044 | [5] 0.135 | [6] -0.012 | [7] 0.078 | [8] -0.019 | [9] -0.012

WSB1 (UniProt Q9Y6I7)
Sequence of UniProt Q9Y6I7 (Q9Y6I7 whole entry, looked up): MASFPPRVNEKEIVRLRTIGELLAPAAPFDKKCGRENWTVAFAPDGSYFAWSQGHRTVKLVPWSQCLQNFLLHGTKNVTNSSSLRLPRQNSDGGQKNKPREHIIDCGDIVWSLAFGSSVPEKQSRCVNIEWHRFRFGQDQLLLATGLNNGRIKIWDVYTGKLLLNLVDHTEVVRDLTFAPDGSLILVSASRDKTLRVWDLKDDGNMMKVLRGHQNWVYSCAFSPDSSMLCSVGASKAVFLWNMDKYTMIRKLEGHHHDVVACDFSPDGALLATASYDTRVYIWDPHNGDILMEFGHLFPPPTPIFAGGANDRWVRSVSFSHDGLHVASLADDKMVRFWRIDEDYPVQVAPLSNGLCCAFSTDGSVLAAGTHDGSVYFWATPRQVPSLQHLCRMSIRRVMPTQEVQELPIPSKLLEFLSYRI
inactive: [5] 0.105 | [6] 0.078 | [7] 0.08 | [8] -0.159

ZSCAN21 (UniProt Q9Y5A6)
Sequence of UniProt Q9Y5A6 (Q9Y5A6 whole entry, looked up): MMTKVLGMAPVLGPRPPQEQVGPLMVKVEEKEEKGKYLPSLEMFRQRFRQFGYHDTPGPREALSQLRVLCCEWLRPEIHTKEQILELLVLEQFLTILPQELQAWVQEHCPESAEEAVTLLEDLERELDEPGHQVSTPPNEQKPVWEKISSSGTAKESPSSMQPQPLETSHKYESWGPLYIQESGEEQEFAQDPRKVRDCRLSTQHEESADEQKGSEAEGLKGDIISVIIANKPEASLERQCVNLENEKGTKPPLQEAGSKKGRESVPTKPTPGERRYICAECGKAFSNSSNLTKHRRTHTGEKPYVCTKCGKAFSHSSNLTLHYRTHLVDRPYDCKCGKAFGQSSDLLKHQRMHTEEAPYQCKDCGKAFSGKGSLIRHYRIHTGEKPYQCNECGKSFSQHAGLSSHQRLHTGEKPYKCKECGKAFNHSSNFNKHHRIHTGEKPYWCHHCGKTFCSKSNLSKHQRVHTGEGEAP
inactive: [3] -0.024 | [6] 0.043 | [7] 0.053

USP22 (UniProt Q9UPT9)
Sequence of UniProt Q9UPT9 (Q9UPT9 whole entry, looked up): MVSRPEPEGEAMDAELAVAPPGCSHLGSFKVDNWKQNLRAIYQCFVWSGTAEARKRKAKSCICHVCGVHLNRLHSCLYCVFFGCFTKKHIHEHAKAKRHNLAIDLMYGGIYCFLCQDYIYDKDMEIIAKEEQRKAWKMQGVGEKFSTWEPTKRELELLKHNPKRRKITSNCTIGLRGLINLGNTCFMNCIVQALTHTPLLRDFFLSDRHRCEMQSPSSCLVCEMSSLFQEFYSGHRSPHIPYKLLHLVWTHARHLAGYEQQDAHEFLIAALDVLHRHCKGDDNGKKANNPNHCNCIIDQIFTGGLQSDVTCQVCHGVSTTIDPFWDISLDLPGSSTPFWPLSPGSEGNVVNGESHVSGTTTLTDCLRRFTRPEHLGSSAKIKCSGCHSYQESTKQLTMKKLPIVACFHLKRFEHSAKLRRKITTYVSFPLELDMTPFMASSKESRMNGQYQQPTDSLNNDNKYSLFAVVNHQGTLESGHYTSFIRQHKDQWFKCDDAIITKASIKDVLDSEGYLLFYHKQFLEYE
inactive: [1] -0.019 | [10] 0.008 | [3] 0.026 | [5] 0.034 | [6] 0.031 | [7] 0 | [8] -0.026 | [9] 0.018
